Measured values as given in PubChem BioAssay (EPA / NIEHS).
Records with an inconclusive call do not appear. Active and inactive are the calls of the source. How the source made its calls: active means hit-call score of the fitted dose curve at least 0.9, where 1 is the maximum; inconclusive means response in the unintended direction; inactive means score below 0.9.

Target: human RAR-related Orphan Receptor beta (RORb), RORB (gene 6096) (UniProt Q92753)
Assay: ATG_RORb_TRANS: Attagene TRANS-FACTORIAL HepG2 Assay for human RAR-related Orphan Receptor beta (RORb) (AID 2283010)
Experimental: ATG_TRANS is a cell-based, multiplexed-readout assay that uses HepG2, a human liver cell line, with measurements taken at 24 hours after chemical dosing in a 24-well plate.ATG_RORb_TRANS is one of 30 assay component(s) measured or calculated from the ATG_TRANS assay. It is designed to make measurements of mRNA induction, a form of inducible reporter, as detected with fluorescence intensity signals by Reverse transcription polymerase chain reaction (RT-PCR) and Capillary electrophoresis technology.Data from the assay component ATG_RORb_TRANS was analyzed into 1 assay endpoint. This assay endpoint, ATG_RORb_TRANS, was analyzed in the positive analysis fitting direction relative to DMSO as the negative control and baseline of activity. Using a type of inducible reporter, measures of mRNA for gain-of-signal activity can be used to understand the reporter gene at the transcription factor-level as they relate to the gene RORB. Furthermore, this assay endpoint can be referred to as a primary readout, because this assay has produced multiple assay endpoints where this one serves a reporter gene function. To generalize the intended target to other relatable targets, this assay endpoint is annotated to the nuclear receptor intended target family, where the subfamily is orphan.
Human liver HepG2 cells are transiently transfected with multiple reporter transcription units (MRTUs) in 6-well plates using FuGene 6 reagent (Roche; 3 ml FuGene/1 mg DNA). The MRTU constructs are regulated by a cis-regulating element (promoter). […] A major difference between the CIS and TRANS system is that in CIS activities of endogenous TFs are measured, whereas the TRANS assay evaluates changes in activities of exogenous, chimeric NR-Gal4 proteins. […] At the end of 24 hour incubation, total RNA was isolated using TriZol reagent (Invitrogen). The isolated RNA is then reverse-transcribed using oligo(dT) primer and Mo-MLV reverse transcriptase (Invitrogen) with DNAse I (Ambion) treatment for 30 min. The one-tenth of the produced cDNA was amplified by PCR using Taq DNA polymerase (Invitrogen) and two reporter sequence-specific primers. The PCR products were fluorescently labeled by primer extension with 6-arboxyfluorescein (6-FAM) 5'-labeled reporter sequence-specific primer (2 min at 95 C, 20 s at 68 C and 10 min at 72 C) and these products were digested with 5U of HpaI (New England Biolabs) for 2h at 37 C. The fragments were purified using Qiaquick PCR columns (Qiagen), analyzed on an ABI 3130xL genetic analyzer (Applied Biosystems) with peak positions identified by using a set of X-rhodamine (ROX)-labeled MapMarker1000 molecular weight standards (BioVentures). The raw capillary electrophoresis data was processed using Attagraph software (Attagene).

human RAR-related Orphan Receptor beta (RORb), RORB (gene 6096), sequence (Q92753 whole entry, looked up): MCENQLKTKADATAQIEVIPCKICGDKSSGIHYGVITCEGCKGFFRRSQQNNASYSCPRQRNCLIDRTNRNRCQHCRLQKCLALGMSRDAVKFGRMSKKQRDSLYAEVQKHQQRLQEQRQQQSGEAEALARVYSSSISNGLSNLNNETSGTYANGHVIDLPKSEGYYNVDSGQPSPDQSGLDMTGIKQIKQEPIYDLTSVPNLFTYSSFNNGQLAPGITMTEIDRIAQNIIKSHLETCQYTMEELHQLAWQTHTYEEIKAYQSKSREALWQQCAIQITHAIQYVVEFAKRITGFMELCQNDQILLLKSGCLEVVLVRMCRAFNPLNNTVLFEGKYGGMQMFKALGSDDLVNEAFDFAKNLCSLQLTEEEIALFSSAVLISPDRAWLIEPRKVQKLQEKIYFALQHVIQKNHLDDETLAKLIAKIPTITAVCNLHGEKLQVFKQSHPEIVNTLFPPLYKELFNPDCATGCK

SMILES	outcome
CC(=O)C(C)O (stereo not given)	inactive
CCCCCCC(C)(C)S	inactive
O=C1OC(=O)c2c(Cl)c(Cl)c(Cl)c(Cl)c21	inactive
Cc1ncc([N+](=O)[O-])n1CCO	inactive
Cc1c(C2(c3cc(Br)c(O)c(Br)c3C)OS(=O)(=O)c3ccccc32)cc(Br)c(O)c1Br	inactive
C=C(CC(=O)O)C(=O)O	inactive
CCOc1ccc(NC(=O)CC(C)=O)cc1	inactive
O=C(CS)OCCOC(=O)CS	inactive
C=CCOC(=O)CCCCCC	inactive
CS(=O)(=O)OCCCCOS(C)(=O)=O	inactive
CCOCCOCCOCC	inactive
C=Cc1ccncc1	inactive
CN(C)c1cccc(O)c1	inactive
CC1=NN(c2ccc(S(=O)(=O)O)cc2)C(=O)C1	inactive
Cc1ccc(-c2ccccc2)cc1	inactive
O=c1c(O)c(-c2ccc(O)cc2)oc2cc(O)cc(O)c12	inactive
CCN(CCC#N)c1ccc(N=Nc2ccc([N+](=O)[O-])cc2)cc1	inactive
CC(=O)NCCO	inactive
COc1ccc(CCC(C)=O)cc1	inactive
CC(C)OCCO	inactive

SMILES	outcome
O=C1OC2(c3ccccc31)c1ccc(O)c(Br)c1Oc1c2ccc(O)c1Br	inactive
CC(C)C[C@H](NC(=O)OCC1c2ccccc2-c2ccccc21)C(=O)O	inactive
CC1(C)O[C@@H]2C[C@H]3[C@@H]4CCC5=CC(=O)C=C[C@]5(C)[C@@]4(F)[C@@H](O)C[C@]3(C)[C@]2(C(=O)CO)O1	inactive
Clc1cc(Cl)c(-c2c(Cl)c(Cl)cc(Cl)c2Cl)cc1Cl	inactive
CCCCCCCC/C=C\CCCCCCCC(=O)OCC	inactive
Cc1ccc(S(=O)(=O)Oc2ccc(N=Nc3ccc(-c4ccc(N=Nc5c(O)ccc6cc(S(=O)(=O)O)cc(S(=O)(=O)O)c56)c(C)c4)cc3C)cc2)cc1	inactive
CCCC(O)C(O)CO (stereo not given)	inactive
CC(C)CCOC(=O)c1ccccc1	inactive
COc1ccccc1[N+](=O)[O-]	inactive
NCCNc1cccc2ccccc12	inactive
Cc1occc(=O)c1OC(=O)C(C)C	inactive
C[Si]1(C)O[Si](C)(C)O[Si](C)(C)O1	inactive
C[C@H]1C[C@@H](O)CC(C)(C)C1	inactive
O=CCc1ccccc1	inactive
CCCOCCO	inactive
C=C(C#N)C(=O)OCC	inactive
Nc1ccc2cc(S(=O)(=O)O)cc(O)c2c1N=Nc1ccccc1C(F)(F)F	inactive
CN(C)CCOC(C)(c1ccccc1)c1ccccn1 (stereo not given)	inactive
CSCCC=O	inactive
C=CCCCCCCCCCC	inactive
